Each structure is given as a SMILES string. In all, about 1,300 compounds went through this assay and about 1,000 (77%) were called active. Inconclusive results (about 7%) are left out. The set was probably picked from earlier hits. Some of the results follow. Unmarked numbers belong to inactive results. Calls come from the whole dose curve; as a rule, active = well fitted inhibition curve with a large enough effect; inconclusive = small, poorly fitted or top-dose-only effect; inactive = no such curve, though single readings can be large or run the other way.
% is set by controls: 0 for no effect and ±100 for the full control effect; potency is the fitted concentration of half-maximal effect.

The assay in a line: qHTS of small molecules that selectively kill Giardia lamblia: Hit Validation.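 Note: viability measured as ATP content by luminescence so killing lowers signal; nearly all actives have a fitted effect of over 65% in size.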 To be noted: Giardia lamblia trophozoite viability, dose-response; series mostly up to 38.3 µM; activity change, negative = killing: at the top concentration. The method in brief: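 Trophozoite viability was measured as ATP-dependent luminescence, read 15-30 min after reagent addition. Before that, parasites at 100 cells/well were exposed to compounds for 48 h, anaerobically, at 37 deg C.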
Turning to `CN(C)c1ccc(/C=C/c2ccc3cc(N)ccc3n2)cc1`, the Potency was 183 nM (active).
As to `O=C(COc1cccnc1[N+](=O)[O-])N1CCc2ccccc21`, the Potency was 4100 nM (active).
Regarding `O=C1c2ccc3c4c(ccc(c24)C(=O)N1CCCCO)C(=O)N(CCCCO)C3=O`, the Potency is 1830 nM (active).
Still for that read-out and setting: in the case of `COc1cc(NC(=O)c2ccc([N+](=O)[O-])o2)ccc1NC(=O)c1ccco1` it was 579 nM (active).
For `O=C(CNc1ccccc1)N/N=C/c1ccc([N+](=O)[O-])o1`, the Potency was 1030 nM (active).
As for `CCCCC12CN3CC(C)(CN(C1)C3c1ccc([N+](=O)[O-])o1)C2=O` (stereo not drawn), the Potency was 2050 nM (active).
As to `O=C(CSc1ccsc1[N+](=O)[O-])NC1CCCC1`, the Potency was 1030 nM (active).
Consider `COc1ccc(-n2c(C)cc(C(=O)COc3ccc(C)nc3[N+](=O)[O-])c2C)cc1`, for which the Potency is 1830 nM (active).
For the molecule `COc1cc(/C=C/c2onc(C)c2[N+](=O)[O-])cc(OC)c1OC`, the Potency was 2050 nM (active).
For `C=CCNc1ncnc2sc(SC)nc12`, the “activity change, negative = killing” value is -20.1%.
In the case of `COc1cc(-c2noc(C)c2C(=O)NCC[C@@H]2CCCN2C)cc(OC)c1OC`, the “activity change, negative = killing” value is 10.1%.
For `Cc1c[nH]c(=O)c([N+](=O)[O-])c1`, the Potency was 8180 nM (active).
With `COCCn1c(C)cc(/C=C2\NC(=S)N(C)C2=O)c1C`, the “activity change, negative = killing” value is -34.6%.
Turning to `CCS(=O)(=O)N1Cc2ccccc2CC1C(=O)Nc1ccccc1OC` (stereo not drawn), the “activity change, negative = killing” value was -4.77%.
For the molecule `COCCn1c(C)cc(/C=C2/SC(=O)N(C(C)C(=O)OC)C2=O)c1C` (stereo not drawn), the Potency is 5790 nM (active).
Same read-out and setting: next, `c1csc(-c2ccc(N3CCOCC3)nn2)c1`: 3650 nM (active); `CC(=O)c1ccc(NC(=O)c2ccc([N+](=O)[O-])o2)cc1`: 818 nM (active).
Consider `CCC1CCCCN1C(=O)c1ccc([N+](=O)[O-])o1` (stereo not drawn), for which the Potency is 1830 nM (active).
Regarding `CCN(Cc1ccncc1)C(=O)CC1C(=O)NCCN1Cc1ccc(F)c(F)c1` (stereo not drawn), the “activity change, negative = killing” value was 2.79%.
For the molecule `Cc1ccc(NC(=O)c2ccc([N+](=O)[O-])o2)cc1C`, the Potency was 460 nM (active).
On the same count and under the same terms, next, `O=c1c([N+](=O)[O-])cccn1Cc1ccccc1Cl`: 4100 nM (active); `O=C(Nc1ccc2[nH]ncc2c1)c1ccccc1Cl`: 5790 nM (active).
Still for that read-out and setting: in the case of `CC(C)(C)n1nc(-c2ccc(Cl)cc2)c2c(N)ncnc21` it was 14500 nM (active); in that of `CN(Cc1ccccc1)C(=O)c1ccc([N+](=O)[O-])o1`, 3650 nM (active); in that of `O=c1/c(=C/c2ccc(O)c([N+](=O)[O-])c2)sc2nc3ccccc3n12`, 2590 nM (active).
Turning to `COc1ccc(C(=O)C(C)OC(=O)CNC(=O)c2ccco2)cc1` (stereo not drawn), the Potency is 20500 nM (active).
Turning to `CN1CCN(C(=O)/C=C/c2ccc([N+](=O)[O-])o2)CC1`, the Potency is 818 nM (active).
`O=[N+]([O-])c1cnc2ccccn12`: the Potency is 2050 nM (active).
Still for that read-out and setting: in the case of `COc1ccc(-c2nn(-c3ccccc3)cc2C(=O)N/N=C/c2ccc([N+](=O)[O-])o2)cc1` it was 516 nM (active); in that of `O=c1c([N+](=O)[O-])cccn1Cc1ccc(F)cc1Cl`, 2310 nM (active).
As to `O=[N+]([O-])c1ccc(/C=N/Nc2nc(N3CCCCC3)nc(N3CCCCC3)n2)o1`, the Potency was 1160 nM (active).
The same measure, in the same setting: in the case of `Cn1c(=NC(=O)c2cnccn2)sc2ccccc21` it was 5790 nM (active).
Take `O=C(N/N=C/c1ccc([N+](=O)[O-])o1)c1cc2c(ccc3ccccc32)o1`: the Potency is 729 nM (active).
On to `COc1ccc(NC(=O)c2ccc([N+](=O)[O-])o2)cc1`, for which the Potency is 1030 nM (active).
Same read-out and setting: in the case of `COc1ccc(N2CCCC2)c(NC(=O)c2ccc([N+](=O)[O-])o2)c1` it was 516 nM (active).
`CC/C=C1/N=C2C(=O)N(C)C(=O)N=C2N(C)N1`: the Potency was 130 nM (active).
For `CN(C(=O)OC(C)(C)C)c1ccc(-c2nc3ccccc3s2)cc1`, the Potency was 1830 nM (active).
Same read-out and setting: in the case of `O=C(Nc1ccc2c(c1)OCCO2)c1cc(-c2ccccn2)nc2ccc(Br)cc12` it was 4100 nM (active).
Turning to `COc1ccc(CCNc2oc(COc3ccc(Br)cc3)nc2C#N)cc1OC`, the “activity change, negative = killing” value was -29.8%.
On to `CC(=O)c1cccc(NC(=O)c2ccc([N+](=O)[O-])o2)c1`, for which the Potency was 1160 nM (active).
On the same count and under the same terms, next, `O=C(Nc1ccc(Cc2ccncc2)cc1)c1ccc([N+](=O)[O-])o1`: 1160 nM (active); `CC1CCc2c(sc(NC(=O)Cn3cnc([N+](=O)[O-])n3)c2C(N)=O)C1` (stereo not drawn): 18300 nM (active).
Take `O=C(NNC(=O)c1ccc([N+](=O)[O-])o1)c1ccccc1`: the Potency is 516 nM (active).
As for `CCN(CC)C(=O)CSc1nnc2nnc3cc(Cl)ccc3n12`, the Potency is 1300 nM (active).
As to `O=[N+]([O-])c1cccc(/C=C/c2nc[nH]c2[N+](=O)[O-])c1`, the Potency is 2050 nM (active).
Same read-out and setting: next, `O=C(O)C1CCN(c2ccccc2[N+](=O)[O-])CC1`: 5790 nM (active).
Same read-out and setting: next, `O=[N+]([O-])c1cc(/C=N/Nc2nc(N3CCCCC3)nc(N3CCCCC3)n2)ccc1O`: 6500 nM (active).
Still for that read-out and setting: next, `Cn1c(=O)c(=O)n(C)c2cc([N+](=O)[O-])c(N3CCOCC3)cc21`: 4100 nM (active).
Consider `CN(C(=O)c1ccc(NC(=O)Cc2ccc(NC(=O)C3CCCN(S(=O)(=O)c4cccc([N+](=O)[O-])c4)C3)cc2)cc1)C1CCCC1` (stereo not drawn), for which the “activity change, negative = killing” value is 1.44%.
As for `O=C(N/N=C/c1ccc([N+](=O)[O-])o1)c1cn(-c2ccccc2)nc1-c1ccc(Cl)cc1`, the Potency is 1030 nM (active).
`CN(C)c1ccc(C2Nc3cccc4cccc(c34)N2)cc1`: the Potency is 3650 nM (active).
Same read-out and setting: next, `O=c1c([N+](=O)[O-])cc(C(F)(F)F)cn1Cc1cccc(Cl)c1`: 2310 nM (active).
As for `Cc1ccc(NC(=O)CN2C(=O)S/C(=C/c3ccc(O)c([N+](=O)[O-])c3)C2=O)cc1C`, the Potency is 1300 nM (active).
The same measure, in the same setting: in the case of `CCOC(=O)N=Nc1c2ccccc2c2nc3no[nH]c3nc12` it was 365 nM (active); in that of `O=C(NC1CCCC(C(F)(F)F)C1)c1ccc([N+](=O)[O-])o1` (stereo not drawn), 1450 nM (active); in that of `Cc1ccnc(NC(=O)c2ccc([N+](=O)[O-])s2)c1`, 3650 nM (active).
In the case of `COc1cc2c3c(c1OC)C1(C=CC(=NNC(N)=O)C=C1)CC3N(C(C)=O)CC2` (stereo not drawn), the “activity change, negative = killing” value was 8.72%.
`O=[N+]([O-])c1ccc(/C=N/Nc2ncccc2[N+](=O)[O-])s1`: the Potency was 2310 nM (active).
For `Cc1ccc(S(=O)(=O)/N=C(/Sc2ccccc2C(=O)O)c2ccccc2)cc1`, the “activity change, negative = killing” value is -19.6%.
Consider `Cc1ccc(OCC(=O)Nc2ccc(C)c(F)c2)c([N+](=O)[O-])n1`, for which the Potency is 5790 nM (active).
`C[C@H](CO)N1C[C@H](C)[C@H](CN(C)C(=O)Nc2ccc(C(F)(F)F)cc2)Oc2c(NC(=O)c3ccncc3)cccc2C1=O`: the “activity change, negative = killing” value is 14.8%.
For the molecule `O=C(N/N=C\c1ccc([N+](=O)[O-])s1)c1cncc(Br)c1`, the Potency is 2900 nM (active).
Turning to `COc1ccc(-n2nc([N+](=O)[O-])c(=NC3CCN(Cc4ccccc4)CC3)n2O)cc1`, the Potency is 729 nM (active).
Consider `COc1ccc(CN2C(=O)C(CC(C)C)Nc3ncnc(N4CCCCC4)c32)cc1` (stereo not drawn), for which the “activity change, negative = killing” value was 3.69%.
On to `CCOc1ccccc1NS(=O)(=O)c1c[nH]c(C(=O)OC)c1`, for which the “activity change, negative = killing” value was -6.56%.
Turning to `CC(=O)OCON[N+]([O-])=NC(C)C`, the Potency is 918 nM (active).
`CCOC(=O)c1c(C)[nH]c2c1-c1ccccc1C(=O)C2=O`: the Potency was 4100 nM (active).
As for `C[C@H]1CN=C(N(C)C)N1CCC1CCCC1`, the “activity change, negative = killing” value is 2.7%.
For the molecule `CCN(CC)S(=O)(=O)c1ccc(N2CCCC2)c(NC(=O)c2ccc([N+](=O)[O-])o2)c1`, the Potency is 1450 nM (active).
Consider `COc1ccccc1CNC(=O)CSc1ccsc1[N+](=O)[O-]`, for which the Potency was 1450 nM (active).
On the same count and under the same terms, next, `CN(C)c1nc(=Nc2cccc(Cl)c2)ss1`: 11600 nM (active); `CCOC(=O)CN1C(=O)S/C(=C/c2cccc([N+](=O)[O-])c2O)C1=O`: 2310 nM (active); `N#C/C(=C/c1ccc(O)c([N+](=O)[O-])c1)C(=O)Nc1ccccc1`: 3260 nM (active).
Regarding `COc1cccc(/C=C/c2ccc3ccccc3[n+]2C)c1OC`, the Potency is 5790 nM (active).
On the same count and under the same terms, next, `COc1cc2nc(N3CCCN(C)CC3)nc(NC3CCCCC3)c2cc1OC`: 650 nM (active); `O=C(c1ccc([N+](=O)[O-])o1)N1CCCCCC1`: 3650 nM (active).
Regarding `Cc1ccc(C(=O)Nc2ccc3c(c2)OCCO3)o1`, the Potency is 7290 nM (active).
For the molecule `CNN/C(N=Cc1ccc([N+](=O)[O-])s1)=N\S(=O)(=O)c1cc(C)c(Cl)cc1SCc1ccccc1`, the Potency was 1030 nM (active).
For `COc1cccc(-c2cc3nc4c(c(NCC(C)(C)CN(C)C)n3n2)CCCC4)c1`, the Potency was 579 nM (active).
Regarding `Cc1ccc([N+](=O)[O-])cc1NC(=O)C1CCN(S(C)(=O)=O)CC1`, the “activity change, negative = killing” value was -23.7%.
With `CC1CCCN(C(=O)c2ccc([N+](=O)[O-])o2)C1` (stereo not drawn), the Potency was 5160 nM (active).
For the molecule `Cc1[nH]n(S(=O)(=O)c2ccccc2)c(=O)c1N=Nc1cccc(Cl)c1`, the Potency was 4600 nM (active).
On the same count and under the same terms, next, `FC(F)(F)c1ccc2c(c1)N1CCCC1CN2` (stereo not drawn): 1450 nM (active).
Still for that read-out and setting: in the case of `Cc1ccc(OCC(=O)c2cc(C)n(-c3ccccc3)c2C)c([N+](=O)[O-])n1` it was 516 nM (active); in that of `CC12CN3CC(C)(CN(C1)C3c1ccc([N+](=O)[O-])o1)C2` (stereo not drawn), 1300 nM (active); in that of `CC(OC(=O)c1ccc([N+](=O)[O-])s1)C(=O)NC1CCCCC1C` (stereo not drawn), 3650 nM (active).
Turning to `O=C(NC1CCCCC1)c1ccc([N+](=O)[O-])o1`, the Potency was 1630 nM (active).
As for `O=C(/C=C/c1ccc2c(c1)OCO2)Nc1cccnc1`, the Potency is 4600 nM (active).
As to `CC(C)Oc1cc(O)c2c(=O)c(-c3ccc(O)cc3)coc2c1`, the Potency is 516 nM (active).
With `N=C1C(c2ccccc2)=C(O)CN1c1cccc(S(=O)(=O)N2CCOCC2)c1`, the “activity change, negative = killing” value is -16.5%.
As for `O=C(N/N=C\c1ccc([N+](=O)[O-])o1)C1COc2ccccc2O1` (stereo not drawn), the Potency is 818 nM (active).
Take `COc1cc(/C=C/C(=O)c2ccc3c(c2)OCCO3)cc(OC)c1OC`: the Potency is 7290 nM (active).
As for `Cc1nn2c3cc(N4CCOCC4)ccc3nc2c2ccccc12`, the Potency was 1030 nM (active).
